This note sets out measurements from PubChem BioAssay (NCI).

Each structure is given as a SMILES string. This is part of a sample that, as a whole, favours compounds with a hit. Of some 83,000 tested, about 20% had one in any assay.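 Step 1: grow cells in 96-well plates. Step 2: add test compound at a single concentration. Step 3: incubate 48 h. Step 4: record percent growth.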 Active and inactive are the calls of the source. Rule for the calls: active = growth percent below 10; inactive = the rest.

In this assay the test system is SK-MEL-5 melanoma. In words: NCI-60 one-dose screen, 48 h (100 = growth as untreated, 0 = no growth, -100 = all killed). The note with it: 10 µM unless noted.
`Cn1/c(=N\N=C\c2ccccc2OCCO)sc2ccccc21`: the growth was 88% (inactive). Consider `C=C1C(=O)C2CCC1C2` (stereo unspecified), for which the growth was 105% (inactive). The value for `CC(C)C(C)(C)C(=O)C(C)(C)C(C)(C)C` was 101% (inactive); that for `CCOC(=O)c1cc(Cl)c(O)c(Cl)c1` was 102% (inactive); that for `C[n+]1cc2cc3c(cc2c2ccccc21)OCO3` was 43.1% (inactive). For `NCCCN1CCCC1=O`, the growth was 100% (inactive). The value for `CCCCCCCCCCCCCCCCCCSC(=N)N` was 98.3% (inactive); that for `C=C1C(=O)C2CCN1CC2` was 104% (inactive). The value for `N#CC1(O)CCCCC1` was 106% (inactive). The value for `CCOC(=O)CO` was 107% (inactive); that for `CCOC(=O)N[C@H]1CCc2cc(OC)c(OC)c(OC)c2-c2ccc(SC)c(=O)cc21` was -51.3% (active); that for `CC1CCC(C)(C)c2ccccc21` (stereo unspecified) was 95.8% (inactive). As to `CCN(CC)CCCC(C)NC(=S)N/N=C(\C)c1ccccn1` (stereo unspecified), the growth is 37.8% (inactive).

`CCNC(=O)Oc1ccc[nH]c1=O`: the growth is 95.2% (inactive). The value for `Cc1cccc(C)c1NC(=S)/N=C\c1c(O)[nH]c(=O)[nH]c1=O` was 96.3% (inactive); that for `Cc1ccc(C)c(CCO)c1` was 90.7% (inactive); that for `O=C(OCC1CCCO1)c1ccc([N+](=O)[O-])cc1` (stereo unspecified) was 104% (inactive). The value for `CC(=O)c1cccc(NS(=O)(=O)c2ccc(C)cc2)c1` was 60.2% (inactive).

Turning to `CCCNS(=O)(=O)c1ccc(Cl)cc1`, the growth was 105% (inactive). The value for `COc1nc(Nc2cccc(C(F)(F)F)c2)nc(OC)n1` was 94% (inactive); that for `COC1OC(C(COC(C)=O)OC(C)=O)C(OC(C)=O)C(OC(C)=O)C1OC(C)=O` (stereo unspecified) was 106% (inactive).
